# Results reported in PubChem BioAssay (NCATS).
# Unmarked numbers belong to inactive results. Entries that show only a call come without a potency. The source made the active and inactive calls. The call rests on the fitted dose curve; in most records, active means well fitted curve in the direction sought with a large enough effect; inconclusive means small, poorly fitted or top-dose-only effect, or another doubt; inactive means no such curve, though single readings can be large or run the other way.
# Assay: qHTS for ATAD5 Agonist screened against the NCATS CANVASS Library (AID 1347367);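 further: luciferase reporter driven by ATAD5 which rises upon DNA damage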
# Conditions: HEK293T ATAD5-luciferase reporter, luminescence, 16 h; series mostly up to 46.1 µM
# Method in brief: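 HEK293T cells stably carrying an ATAD5-controlled luciferase reporter (2000 cells/well) attached for 5 hr, then received compounds in an 11-point series for 16hr at 37C. Luminescence was read after a 30 min room-temperature reagent step.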
# Potency means the concentration at half of the fitted maximal effect.
Structure (SMILES),Potency,activation
O=C1CC2OCC=C3CN4C5CC3C2[C@@H]2N1c1ccccc1[C@]52C[C@@H]4C1=C[C@H]2C3CC4N(CC[C@@]45c4ccccc4N(C1=O)[C@@H]25)C/C3=C/CO (some centres undefined),inactive,
CCC(=O)CCCCC[C@@H]1NC(=O)[C@H]2CCCCN2C(=O)[C@H](C(C)C)NC(=O)[C@H](Cc2cn(OC)c3ccccc23)NC1=O,3.31 µM (active),
C/C(=C\[C@H](C)C(=O)CCCC1CC(=O)NC(=O)C1)[C@@H]1OC(=O)/C=C/CC/C=C/[C@H](O)[C@@H](O)[C@@H]1C,inactive,
C/C=C(/C)c1c(Cl)c(O)c(C)c2c1Oc1c(Cl)c(O)c(Cl)c(C)c1C(=O)O2,inactive,
C=C[C@@]1(C)CC[C@@H]([C@H](C)C(=O)/C=C/C(C)(C)O)O1,inactive,
C=C1CC[C@@H](O[C@H]2C[C@@](O)([C@H](C)NC(=O)c3[nH]c(C)c(Cl)c3Cl)[C@H](O)[C@@H](C)O2)[C@@H]2C=C[C@H](C)C(/C(O)=C3/C(=O)[C@H](C(C)C)N([C@@H]4O[C@H](C)[C@H](OC(N)=O)[C@H](OC(C)=O)[C@@H]4OC)C3=O)[C@@H]12 (some centres undefined),inactive,
COc1ccc([C@@H]2CC(=O)c3c(cc(O)c(C/C=C(\C)CCC=C(C)C)c3O)O2)cc1,,-1.01% [at 9.19 µM]
O=c1cc(-c2ccc(O)c(O)c2)oc2cc(O[C@@H]3O[C@H](CO)[C@@H](O)[C@H](O)[C@H]3O)cc(O)c12,inactive,
C/C1=C/[C@@H](C)[C@H](O)[C@@H](O)/C=C/CC/C=C/C(=O)O[C@@H]1[C@H](C)C(=O)CCCC1CC(=O)NC(=O)C1,inactive,
